LANA-H2A inh – blocks KSHV LANA binding to histone H2A/H2B; Q9QR71; cell-free LANA-H2A/H2B peptide, fluorescence polarization; inhibition, % (test concentration not listed); hit rate 0.6% among 320,000; AID 2629; in the data active means inhibition mostly above about 10%, no sharp cut-off; inactive means mostly below about 6.7%
VLA-4 inh – inhibition in a human VLA-4 binding assay. inhibition, % (about 7 µM as worked out from the volumes in the protocol). P13612. AID 2557. hit rate 0.2% among 330,000. VLA-4 expressing cells, ligand binding flow cytometry
DSG3 Ab inh – human desmoglein-3 autoantibody binding inhibition; hit rate 0.48% among 310,000; binding (percent of control), % at 10 µM; AID 588358; P32926; DSG3-coupled beads, scFv-anti-DSG3-GFP binding, flow cytometry; hits give low values;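 active means binding more than 3 SD below its plate's average and above zero; inconclusive means below that plate limit but binding exactly zero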;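 further: hits lower antibody fragment binding to DSG3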
PKD1 inh – PKD1 (human) kinase inhibition; Q15139; PKD1 kinase fluorescence polarization assay; inhibition, % (test concentration not listed); hit rate 0.056% among 200,000; AID 797
GRK2 aptamer HTS – human GRK2 inhibition via aptamer displacement; P25098; bead flow cytometry, FAM-aptamer displacement from GRK2; inhibition of aptamer binding, % at 10 µM; hit rate 0.59% among 330,000; AID 488847;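 active means inhibition of aptamer binding above 40%, roughly 3 SD of noise, on plates passing a quality check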;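 further: median bead fluorescence of bound FAM aptamer so fluorescent compounds give negative values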
Target sequence (P25098 whole entry, looked up): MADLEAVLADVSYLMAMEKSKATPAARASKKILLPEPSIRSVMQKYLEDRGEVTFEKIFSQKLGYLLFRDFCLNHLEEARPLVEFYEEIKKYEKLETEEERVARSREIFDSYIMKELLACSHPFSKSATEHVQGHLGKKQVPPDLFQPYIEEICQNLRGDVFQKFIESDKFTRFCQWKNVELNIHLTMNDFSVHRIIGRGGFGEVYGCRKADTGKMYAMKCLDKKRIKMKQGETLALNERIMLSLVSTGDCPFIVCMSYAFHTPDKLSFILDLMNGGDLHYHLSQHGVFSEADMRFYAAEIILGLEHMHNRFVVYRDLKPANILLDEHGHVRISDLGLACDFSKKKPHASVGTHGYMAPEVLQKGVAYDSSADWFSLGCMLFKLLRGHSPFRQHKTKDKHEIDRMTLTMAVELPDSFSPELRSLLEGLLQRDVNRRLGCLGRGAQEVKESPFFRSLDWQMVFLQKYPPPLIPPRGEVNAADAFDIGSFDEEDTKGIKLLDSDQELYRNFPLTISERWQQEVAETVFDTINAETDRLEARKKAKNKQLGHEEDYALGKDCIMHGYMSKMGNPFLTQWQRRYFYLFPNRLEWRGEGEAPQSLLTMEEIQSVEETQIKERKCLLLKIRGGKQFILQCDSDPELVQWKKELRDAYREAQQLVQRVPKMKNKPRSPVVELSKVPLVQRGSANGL
HDAC3 inhib – human HDAC3 inhibition; O15379; recombinant HDAC3, fluorogenic peptide/trypsin coupled, fluorescence; inhibition, % at 8.3 µM; hit rate 0.15% among 320,000; AID 2718; in the data active means inhibition above about 26%, passing the limit was not always enough; inconclusive means no clear call, values can overlap the other calls
A number is an active result. Only some compounds are listed: those with a hit (about 1.8% of all), similar ones and a draw of the others. Unless noted, no stated cut-off is given here; in the data, active means inhibition above about 50%; inactive means the rest.

Screening CC(=O)OCC(=O)Nc1cc(S(=O)(=O)N2CCCCCC2)ccc1Cl returned LANA-H2A inh inactive, VLA-4 inh inactive, DSG3 Ab inh 71, PKD1 inh inactive, GRK2 aptamer HTS inactive and HDAC3 inhib inactive.
Screening Cc1noc(C)c1S(=O)(=O)N(CCc1ccccc1)Cc1ccccc1 returned LANA-H2A inh inactive, VLA-4 inh inactive, DSG3 Ab inh inactive, PKD1 inh inactive, GRK2 aptamer HTS inactive and HDAC3 inhib inactive.
For COc1ccc2sc(-c3ccc(N(C)C)cc3)c(-c3cnc(OC)nc3)c2c1 the results were LANA-H2A inh inactive, VLA-4 inh inactive, DSG3 Ab inh inactive, GRK2 aptamer HTS inactive and HDAC3 inhib inactive.
`C[C@]12c3[nH]c4ccccc4c3CCN1C(=O)C(CC(=O)NCc1cccc(C(F)(F)F)c1)C[C@@H]2C(=O)N1CCCCC1` (some centres undefined) gave LANA-H2A inh inactive, VLA-4 inh inactive, DSG3 Ab inh inactive, GRK2 aptamer HTS inactive and HDAC3 inhib inconclusive.
Screening CCCc1cc(=O)[nH]c(SCC(=O)N2CCc3cc(OC)c(OC)cc3C2)n1 returned LANA-H2A inh inactive, VLA-4 inh inactive, DSG3 Ab inh inactive, GRK2 aptamer HTS inactive and HDAC3 inhib inactive.
Cc1c(NC(=O)c2ccc(Cl)c([N+](=O)[O-])c2)cccc1-n1cnnn1 was read as LANA-H2A inh inactive, VLA-4 inh inactive, DSG3 Ab inh inactive, GRK2 aptamer HTS inactive and HDAC3 inhib inactive.
For CCC(C)(C)c1ccc(OCCCC[n+]2cccc(C)c2C)c(C(C)(C)CC)c1 the results were LANA-H2A inh inactive, VLA-4 inh inactive, DSG3 Ab inh inactive and HDAC3 inhib inactive.
`O=c1c2[nH]c3ccc(F)cc3c2ncn1CCN1CCOCC1` gave LANA-H2A inh inactive, VLA-4 inh inactive, DSG3 Ab inh inactive, PKD1 inh inactive, GRK2 aptamer HTS inactive and HDAC3 inhib inactive.
`CN1C(=O)C(O)(CC(=O)/C=C/c2ccco2)c2cc(Br)ccc21` (centres undefined) gave LANA-H2A inh inactive, VLA-4 inh inactive, DSG3 Ab inh inactive, PKD1 inh inactive, GRK2 aptamer HTS inactive and HDAC3 inhib inactive.
COc1ccc2c(c1)c1c(c(=O)n(-c3ccc(C)cc3)c(=O)n1CC(=O)NCC1CCCO1)n2C (centres undefined) was read as DSG3 Ab inh inactive.
For CCCCn1c(N)c(N(CCC(C)C)C(=O)c2ccc3ccccc3c2)c(=O)[nH]c1=O the results were LANA-H2A inh 32, VLA-4 inh inactive, DSG3 Ab inh inactive, GRK2 aptamer HTS inactive and HDAC3 inhib inactive.
`Nc1ccc(N)c(C(=O)O)c1` gave LANA-H2A inh -0.2, VLA-4 inh inactive, DSG3 Ab inh 51, GRK2 aptamer HTS 88 and HDAC3 inhib inactive.
Screening Cc1ccccc1C(=O)NNC(=S)NC(=O)c1cccs1 returned LANA-H2A inh inactive, VLA-4 inh inactive, DSG3 Ab inh 79, GRK2 aptamer HTS inactive and HDAC3 inhib inactive.
COc1cc2c(c(OC)c1)C(c1ccncc1)CC(=O)N2 (centres undefined) was read as LANA-H2A inh inactive, VLA-4 inh inactive, DSG3 Ab inh inactive, PKD1 inh inactive, GRK2 aptamer HTS inactive and HDAC3 inhib inactive.
For CC(C)Oc1ccc(S(=O)(=O)N2CCCCC2)cc1NC(=O)C1=COCCO1 the results were LANA-H2A inh inactive, VLA-4 inh inactive, DSG3 Ab inh inactive, GRK2 aptamer HTS inactive and HDAC3 inhib inactive.
Screening COc1ccc2cc1Oc1ccc(cc1)C[C@H]1c3c(cc(OC)c4c3Oc3c(ccc5c3[C@H](C2)N(C)CC5)O4)CCN1C returned LANA-H2A inh inactive, VLA-4 inh inactive, DSG3 Ab inh inactive, GRK2 aptamer HTS inactive and HDAC3 inhib inactive.
For COc1ccc(NC2CCCN(C(=O)c3ccc(C)c(N4CCNC4=O)c3)C2)cc1 (centres undefined) the results were LANA-H2A inh inactive, VLA-4 inh inactive, DSG3 Ab inh inactive, GRK2 aptamer HTS inactive and HDAC3 inhib inactive.
`Cc1cc(C)cc(OCC(=O)N/N=C/c2ccncc2)c1` gave LANA-H2A inh inactive, VLA-4 inh inactive, DSG3 Ab inh inactive, PKD1 inh inactive, GRK2 aptamer HTS 55 and HDAC3 inhib inactive.
`COc1ccc(-c2nc(-n3c(C)c(C(C)=O)c(C(C)=O)c3C)sc2C)cc1` gave LANA-H2A inh inactive, VLA-4 inh inactive, PKD1 inh inactive, GRK2 aptamer HTS 78 and HDAC3 inhib inactive.
COc1ccccc1N1CCN(CCN2C(=O)CC(=C3c4ccccc4-c4ccccc43)C2=O)CC1 was read as LANA-H2A inh inactive, VLA-4 inh inactive, PKD1 inh inactive, GRK2 aptamer HTS inactive and HDAC3 inhib inactive.
`COc1ccc(/C=C2\CCCc3c2nc2ccccc2c3C(=O)O)cc1OC` gave LANA-H2A inh 91, VLA-4 inh inactive, GRK2 aptamer HTS inactive and HDAC3 inhib inactive.
For COc1ccc(N(CC(=O)Nc2cc(Cl)ccc2C)S(=O)(=O)c2c(C)noc2C)cc1 the results were LANA-H2A inh 51, VLA-4 inh inactive, DSG3 Ab inh inactive, GRK2 aptamer HTS inactive and HDAC3 inhib inactive.
Screening Cc1cc(=O)nc2c3ccccc3n(CC(=O)Nc3ccccc3Br)n12 returned LANA-H2A inh inactive, VLA-4 inh inactive, DSG3 Ab inh inactive, GRK2 aptamer HTS inactive and HDAC3 inhib inactive.
`Cc1cc2ccccc2n1CCNC(=O)COc1ccccc1` gave LANA-H2A inh inactive, VLA-4 inh inactive, DSG3 Ab inh 65, PKD1 inh inactive and GRK2 aptamer HTS inactive.
`Cc1ccc2nc(SCC(=O)Nc3cccc(Cl)c3)nc(=O)n2c1` gave LANA-H2A inh inactive, VLA-4 inh inactive, DSG3 Ab inh inactive, GRK2 aptamer HTS inactive and HDAC3 inhib inactive.
C=CC[C@@H](CC(=O)N[C@@H](CO)Cc1ccccc1)C(=O)N[C@H](COC(=O)[C@@H](CC=C)CC(=O)OC(C)(C)C)Cc1c[nH]c2ccccc12 was read as LANA-H2A inh inactive, VLA-4 inh inactive, DSG3 Ab inh inactive, GRK2 aptamer HTS inactive and HDAC3 inhib 37.
Screening COc1cc2c(cc1OC)[C@@H]1Cc3cc4c(cc3[C@H](C2)N1C)OCO4 returned LANA-H2A inh inactive, VLA-4 inh inactive, DSG3 Ab inh inactive, PKD1 inh inactive, GRK2 aptamer HTS inactive and HDAC3 inhib 33.9.
`CC12CCCC(CC(=O)O)(C1)NC(=O)C2` (centres undefined) gave DSG3 Ab inh 64.
`COc1ccc(C(=O)Nc2cccnc2Sc2ccc(Cl)cc2)cc1` gave LANA-H2A inh inactive, VLA-4 inh inactive, DSG3 Ab inh 80, GRK2 aptamer HTS inactive and HDAC3 inhib inactive.
Screening CC1=CC2=NC(=O)CC(C)(C(=O)N(CC(=O)NC3CCCC3)c3ccccc3C)N2C=C1 (centres undefined) returned LANA-H2A inh 11, VLA-4 inh inactive, DSG3 Ab inh inactive, GRK2 aptamer HTS inactive and HDAC3 inhib inactive.
`Cc1ccc(Sc2ccc(N)cn2)cc1` gave LANA-H2A inh inactive, VLA-4 inh inactive, DSG3 Ab inh inactive, GRK2 aptamer HTS inactive and HDAC3 inhib inactive.
For CCc1cc2c(=O)oc(-c3ccccc3F)nc2s1 the results were LANA-H2A inh inactive, VLA-4 inh inactive, DSG3 Ab inh 78.6, GRK2 aptamer HTS inactive and HDAC3 inhib 69.0.

Screens as filed in PubChem.
